Source: PubChem BioAssay (NCATS)
Records with an inconclusive call do not appear. Activity calls are given as the source filed them. Calls come from the whole dose curve; as a rule, active = well fitted inhibition curve with a large enough effect; inconclusive = small, poorly fitted or top-dose-only effect; inactive = flat fitted curve, though single readings scatter.

Assays:
Assay in all cases: qHTS profiling for inhibitors of Plasmodium falciparum proliferation (AID 504749); note: nearly all actives have a fitted effect of over 60% in size
Details in all cases: P. falciparum in erythrocytes, SYBR Green DNA, 72 h; series mostly up to 28.7 µM
CP185 = system: CP185
How it was run: (§1)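 SYBR Green fluorescence of parasite DNA, read after lysis and overnight dark incubation, measured growth over 72 h in erythrocyte culture at 0.3% parasitemia and 2.5% hematocrit. Data normalised to DMSO and 0.29 uM artemisinin, with plate-drift correction.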

CP191 = system: CP191
How it was run: as §1

CP192 = system: CP192
How it was run: as §1

CP194 = system: CP194
How it was run: as §1

CP201 = system: CP201
How it was run: as §1

CP211 = system: CP211
How it was run: as §1

CP215 = system: CP215
How it was run: as §1

CP217 = system: CP217
How it was run: as §1

CP237 = system: CP237
How it was run: as §1

CP203 = system: CP203
How it was run: as §1

Measured: Potency
Potency is the fitted concentration of half-maximal effect.

NNCCc1ccccc1
inactive: CP185 | CP191 | CP192 | CP194 | CP201 | CP211 | CP215 | CP217 | CP237

N=c1nc(N2CCCCC2)cc(N)n1O
inactive: CP185 | CP191 | CP192 | CP194 | CP201 | CP211 | CP215 | CP217 | CP237

O=C1CCC(N2C(=O)c3ccccc3C2=O)C(=O)N1 (configuration not stated)
inactive: CP185 | CP191 | CP192 | CP194 | CP201 | CP211 | CP215 | CP217 | CP237

CCc1ccc(CCOc2ccc(CC3SC(=O)NC3=O)cc2)nc1 (configuration not stated)
inactive: CP185 | CP191 | CP192 | CP194 | CP201 | CP211 | CP215 | CP217 | CP237

NCCc1ccc(O)c(O)c1
inactive: CP185 | CP191 | CP192 | CP194 | CP201 | CP211 | CP215 | CP217 | CP237

CC(=O)Oc1ccccc1C(=O)O
inactive: CP185 | CP191 | CP192 | CP194 | CP201 | CP211 | CP215 | CP217 | CP237

Nc1ccc(S(=O)(=O)Nc2ccnn2-c2ccccc2)cc1
inactive: CP185 | CP191 | CP192 | CP194 | CP201 | CP203 | CP211 | CP217 | CP237

Cc1cn[nH]c1
inactive: CP185 | CP191 | CP192 | CP194 | CP201 | CP211 | CP215 | CP217 | CP237

Cc1[nH]c(=O)c(C#N)cc1-c1ccncc1
inactive: CP185 | CP191 | CP192 | CP194 | CP201 | CP211 | CP215 | CP217 | CP237

Cc1[nH]c(=O)c(C#N)cc1-c1ccc2nccn2c1
inactive: CP185 | CP191 | CP192 | CP194 | CP201 | CP211 | CP215 | CP217 | CP237

O=NN(CCCl)C(=O)NCCCl
inactive: CP185 | CP191 | CP192 | CP194 | CP201 | CP211 | CP215 | CP217 | CP237

Oc1ccc(C2CNCCc3c2cc(O)c(O)c3Cl)cc1 (configuration not stated)
inactive: CP185 | CP191 | CP192 | CP194 | CP201 | CP211 | CP215 | CP217 | CP237

NC(=O)c1cnccn1
inactive: CP185 | CP191 | CP192 | CP194 | CP201 | CP211 | CP215 | CP217 | CP237

NCCCC(N)(C(=O)O)C(F)F (configuration not stated)
inactive: CP185 | CP191 | CP192 | CP194 | CP201 | CP211 | CP215 | CP217 | CP237

CCCCNc1cc(C(=O)O)cc(S(N)(=O)=O)c1Oc1ccccc1
inactive: CP185 | CP191 | CP192 | CP194 | CP201 | CP203 | CP211 | CP217 | CP237

N[C@@H]1CONC1=O
inactive: CP185 | CP191 | CP192 | CP194 | CP201 | CP211 | CP215 | CP217 | CP237

CC(C)NCC(O)COc1ccc(COCCOC(C)C)cc1 (configuration not stated)
inactive: CP185 | CP191 | CP192 | CP194 | CP201 | CP211 | CP215 | CP217 | CP237

Nc1nc2c(ncn2COCCO)c(=O)[nH]1
inactive: CP185 | CP191 | CP192 | CP194 | CP201 | CP211 | CP215 | CP217 | CP237

CCCc1nn(C)c2c(=O)[nH]c(-c3cc(S(=O)(=O)N4CCN(C)CC4)ccc3OCC)nc12
inactive: CP185 | CP191 | CP192 | CP194 | CP201 | CP211 | CP215 | CP217

Cc1ccc(N(CC2=NCCN2)c2cccc(O)c2)cc1
inactive: CP185 | CP191 | CP192 | CP194 | CP201 | CP211 | CP215 | CP217 | CP237

CC(C[N+](C)(C)C)OC(N)=O (configuration not stated)
inactive: CP185 | CP191 | CP192 | CP194 | CP201 | CP211 | CP215 | CP217 | CP237

N#Cc1ccc(C(c2ccc(C#N)cc2)n2cncn2)cc1
inactive: CP185 | CP191 | CP192 | CP194 | CP201 | CP211 | CP215 | CP217 | CP237

O=c1[nH]cnc2[nH]ncc12
inactive: CP185 | CP191 | CP192 | CP194 | CP201 | CP211 | CP215 | CP217 | CP237

Clc1cccc(Cl)c1NC1=NCCN1
inactive: CP185 | CP191 | CP192 | CP194 | CP201 | CP211 | CP215 | CP217 | CP237

OC(CN1CCC(Cc2ccc(F)cc2)CC1)c1ccc(Cl)cc1 (configuration not stated)
active: CP237 2.51 µM
inactive: CP191 | CP201 | CP211

CC(c1cc2ccccc2s1)N(O)C(N)=O (configuration not stated)
inactive: CP185 | CP191 | CP192 | CP194 | CP201 | CP211 | CP217 | CP237

COc1ccc2nc(S(=O)Cc3ncc(C)c(OC)c3C)[nH]c2c1 (configuration not stated)
inactive: CP185 | CP192 | CP194 | CP201 | CP211 | CP215 | CP217 | CP237

CC(C)C[C@H](NC(=O)[C@@H](O)[C@H](N)Cc1ccccc1)C(=O)O
active: CP185 11.2 µM | CP191 5.01 µM | CP194 6.75 µM | CP211 6.01 µM | CP215 6.75 µM | CP217 6.31 µM | CP237 4.47 µM

Cc1oncc1C(=O)Nc1ccc(C(F)(F)F)cc1
inactive: CP185 | CP192 | CP194 | CP201 | CP203 | CP211 | CP217 | CP237

O=C1CCc2cc(OCCCCc3nnnn3C3CCCCC3)ccc2N1
inactive: CP191 | CP192 | CP194 | CP201 | CP211 | CP215 | CP237

CCOC(=O)N1CCC(=C2c3ccc(Cl)cc3CCc3cccnc32)CC1
active: CP217 3.98 µM | CP237 8.91 µM

Cc1c(C)c2c(c(C)c1O)CCC(C)(COc1ccc(CC3SC(=O)NC3=O)cc1)O2 (configuration not stated)
inactive: CP185 | CP192 | CP201

NC(N)=NC(=O)c1nc(Cl)c(N)nc1N
inactive: CP185 | CP192 | CP194 | CP201 | CP211
active: CP191 8.91 µM | CP237 8.91 µM

CN1CCN(CCCN2c3ccccc3Sc3ccc(C(F)(F)F)cc32)CC1
inactive: CP201
active: CP191 10 µM | CP237 12.6 µM

C1COC(NC(C2CC2)C2CC2)=N1
inactive: CP185 | CP192 | CP201 | CP211

CCCc1nc2c(C)cc(-c3nc4ccccc4n3C)cc2n1Cc1ccc(-c2ccccc2C(=O)O)cc1
active: CP237 4.47 µM
inactive: CP185 | CP201

NC[C@H](O)c1ccc(O)c(O)c1
inactive: CP185 | CP191 | CP194 | CP201 | CP211 | CP215 | CP217 | CP237

Clc1ccc(Nc2nnc(Cc3ccncc3)c3ccccc23)cc1
inactive: CP185 | CP192 | CP194 | CP201 | CP211 | CP215

O=c1n(CCCN2CCN(c3cccc(Cl)c3)CC2)nc2ccccn12
inactive: CP185 | CP191 | CP192 | CP194 | CP201 | CP211 | CP217 | CP237

CCOC(=O)C1=C[C@@]2(CC)CCCN3CCc4c(n1c1ccccc41)[C@H]32
active: CP192 13.5 µM | CP194 13.5 µM | CP211 13.5 µM | CP215 10.7 µM

CNC[C@H](O)c1cccc(O)c1
inactive: CP185 | CP191 | CP192 | CP194 | CP201 | CP211 | CP217 | CP237

NS(=O)(=O)c1cc2c(cc1Cl)NC=NS2(=O)=O
inactive: CP185 | CP191 | CP192 | CP194 | CP201 | CP211 | CP215 | CP217 | CP237

Cn1cnc([N+](=O)[O-])c1Sc1ncnc2nc[nH]c12
inactive: CP192 | CP201 | CP211 | CP215 | CP237

Nc1nc2ccc(OC(F)(F)F)cc2s1
inactive: CP185 | CP192 | CP194 | CP201 | CP211 | CP215 | CP217 | CP237

Cc1ccccc1C(OCCN(C)C)c1ccccc1 (configuration not stated)
inactive: CP191 | CP192

CCOC(=O)C1=C[C@]2(CC)CCCN3CCc4c(n1c1ccccc41)[C@@H]32
active: CP217 11.2 µM

C#Cc1cccc(Nc2ncnc3cc(OCCOC)c(OCCOC)cc23)c1
inactive: CP185 | CP192
active: CP237 12.6 µM

Cc1cc2c(C(C)C)c(O)c(O)c(C=O)c2c(O)c1-c1c(C)cc2c(C(C)C)c(O)c(O)c(C=O)c2c1O
active: CP237 10 µM
